The values that follow come from PubChem BioAssay (EPA / NIEHS).

The source made the active and inactive calls. The calls were made as follows: active = hit-call score of the fitted dose curve at least 0.9, where 1 is the maximum; inactive = score below 0.9.

This assay is described as follows: ATG_GLI_CIS: Attagene CIS-FACTORIAL HepG2 Assay for human Zinc Finger Protein GLI1 (AID 2282945). The following applies: HepG2, Attagene cis-factorial reporter mRNA, GLI element; actives raise or lower the signal. The method, boiled down:
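HepG2 cells transiently transfected with cis-promoter multiplexed reporter units report endogenous transcription factor activity. After 24 h chemical exposure, reporter mRNA was quantified by RT-PCR, 6-FAM labelling, HpaI digestion and capillary electrophoresis, with bidirectional fitting against DMSO.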
With `Cc1ccc(N=C=O)cc1N=C=O`, the outcome was inactive.
Regarding `[As]#[In]`, the compound was called inactive.
Usually AC50 stands for the concentration giving half of the maximal activity seen. Turning to `CCCCCCCCOC(=O)c1ccc(C(=O)OCCCCCCCC)c(C(=O)OCCCCCCCC)c1`, the AC50 is 26.3 µM (active).
For `CCOC(=O)[C@]1(c2ccccc2)Oc2ccccc2[C@@H]1N`, the concentration at half-maximal activity (AC50) is 59.5 µM (active).
For `CN(C)C(=O)Nc1ccc(Cl)cc1`, the outcome was inactive.
As for `Nc1ccc(N=Nc2ccccc2)cc1`, the outcome was inactive.
`O=P(OCCCl)(OCCCl)OCCCl`: the compound was classed as inactive.
As to `C=CCc1ccc2c(c1)OCO2`, the call was inactive.
In the case of `CC(C)(C)C(O)(CCc1ccc(Cl)cc1)Cn1cncn1` (stereo not drawn), the compound was called inactive.
The same measure, in the same setting: in the case of `CCC12COCN1COC2` it was “inactive”; in that of `N#CC(Br)(Br)C(N)=O`, “inactive”.
Consider `COC(=O)c1ccccc1N`, for which the outcome was inactive.
Take `O=C(N[C@H](c1ccccc1)[C@@H]1CN2CCC1CC2)c1c(Cl)ccc(C(F)(F)F)c1Cl`: the compound was called inactive.
For the compound `CN(C)c1ccc(C(=O)c2ccc(N(C)C)cc2)cc1`, the call was inactive.
As to `O=C(Oc1ccc(Br)cc1)N1CCN2CCC1CC2`, the compound was called inactive.
On to `Cc1cc(N=Nc2ccccc2C)ccc1N`, for which the compound was classed as inactive.
For `OCCCl`, the result was inactive.
As to `CC(C)COC(=O)c1ccccc1C(=O)OCC(C)C`, the compound was classed as inactive.
As to `Clc1ccc(C(c2ccc(Cl)cc2)C(Cl)(Cl)Cl)cc1`, the compound was called inactive.
`Clc1ccc(Cl)c(Cl)c1`: the outcome was inactive.
As for `O=[N+]([O-])C(Br)(CO)CO`, the AC50 is 169 µM (active).
In the case of `OCCOCCO`, the compound was classed as inactive.
As to `Nc1ccc(Cc2ccc(N)cc2)cc1`, the compound was classed as inactive.
For `Nc1cc(Cl)cc(C(=O)O)c1Cl`, the call was inactive.
`C1=Cc2cccc3cccc1c23`: the compound was called inactive.
On to `ClCCOCCCl`, for which the compound was called inactive.
Still for that read-out and setting: with `Cc1cccc(N)c1N` the entry was “inactive”; with `CC(C)(O)c1cnn2c(-c3ccc(F)c(-c4c(F)cccc4C#N)c3)cnc2n1`, “inactive”.
